Assay results taken from PubChem BioAssay AID2279 (Southern Research Specialized Biocontainment Screening …, 2010).
Measured potencies and affinities stand elsewhere. A number with no mark means an inactive call. How the calls were made is not given here.

Experiment: HIV-1 Env-mediated cell fusion inhibitors, dose response, CCR5-tropic Env (AID 2279)
Conditions: CCR5-tropic HIV-1 Env, reporter read-out; series mostly up to 50 µM; inhibition: at the top concentration

| Compound | inhibition |
| --- | --- |
| Cc1ccc(C)c(S(=O)(=O)/N=C2\C=C(NS(=O)(=O)c3ccccc3)C(=O)c3ccccc32)c1 | 32.6% |
| O=C(NN1C(=O)/C(=C/c2ccc(O)cc2)SC1=S)c1ccccc1O | 21% |
| O=C1NC(=Nc2ccccc2Cl)S/C1=C\c1cccc([N+](=O)[O-])c1O | 4.34% |
| COc1ccc(O)c(C(=O)c2cc(SCC(=O)O)c3nc4sc5c(c4c(=O)n3c2)CCCC5)c1 | 36% |
| O=C(O)c1ccc(N/N=C/c2ccc(-c3cccc(Cl)c3)o2)cc1 | -2.12% |
| COc1cccc(-c2coc3c(C)c4oc(=O)c(CCC(=O)O)c(C)c4cc23)c1 | 37.9% |
| O=S(=O)(Nc1nc(-c2sccc2Cl)cs1)c1cc(Cl)ccc1Cl | -27.6% [at 25 µM] |
| O=C(NN1C(=O)/C(=C\c2ccc(O)c([N+](=O)[O-])c2)SC1=S)c1ccccc1Cl | 2.89% |
| O=C(O)CSc1ncnc2c1sc1nc(-c3ccccc3)c3c(c12)CCC3 | 11.8% |
| Cc1cc(/C=c2\sc3nc4ccccc4n3c2=O)c(C)n1-c1ccc(C(=O)O)cc1 | 34.4% |
| Cc1cc(/C=C2/C(=N)N3C(=NC2=O)SN=C3S(C)(=O)=O)c(C)n1-c1ccccc1 | 5.12% |
| Cc1ccc(S(=O)(=O)/N=C2/NC(=O)/C(=C/c3cc([N+](=O)[O-])ccc3O)S2)cc1 | -12.6% |
| CCCCCCc1c(C)c2ccc(OCC(=O)N[C@@H](Cc3ccccc3)C(=O)O)cc2oc1=O | -3.71% |
| C/C(=N\Nc1ccc(C(=O)O)cc1)c1ccc2c(c1)Nc1ccccc1S2 | 27.4% |
| O=C(O)CCN1C(=O)/C(=C\c2cccc(OCC(=O)Nc3ccc(Cl)cc3)c2)SC1=S | 1.86% |
| N#Cc1c(SCC(=O)Nc2nc3ccc(Br)cc3s2)sc2c(O)cc(=O)[nH]c12 | -35.2% |
| Nc1c(S(=O)(=O)O)cc(NC(=O)c2ccccc2)c2c1C(=O)c1ccccc1C2=O | -0.14% |
| N=C1/C(=C\c2ccc(-c3cccc(C(=O)O)c3)o2)C(=O)N=C2SC=C(c3ccccc3)N12 | 16.1% |

| Compound | inhibition |
| --- | --- |
| COc1cccc(-c2nc(SCC(=O)Nc3nc(-c4ccccc4)c(C)s3)[nH]c(=O)c2C#N)c1 | -9.79% |
| CCOC(=O)c1sc(N2C(=O)C(O)=C(C(=O)c3ccco3)C2c2ccc([N+](=O)[O-])cc2)nc1C (stereo not given) | 35.6% |
| Cc1ccc(S(=O)(=O)Oc2ccc(/C=C3\C(=N)N4N=C(S(C)(=O)=O)SC4=NC3=O)cc2)cc1 | -3.81% |
| O=[N+]([O-])c1cc(Cl)cc(/C=N/NC(=S)Nc2ccc(S(=O)(=O)N3CCOCC3)cc2)c1O | 17.4% |
| CCOC(=O)c1sc2nc3c(SCCC(=O)O)cc(C(=O)c4cc(OC)ccc4O)cn3c(=O)c2c1C | 26.2% |
| Cc1ccc(F)c(NC(=O)/C(C#N)=C(\O)c2ccc(C(C)(C)C)cc2)c1 | 25% |
| O=C(O)c1[nH]c2ccccc2c1C(c1cccc(O)c1)c1c(C(=O)O)[nH]c2ccccc12 | -15.4% |
| COC(=O)c1sc(-c2ccc(C(C)(C)C)cc2)cc1NC(=O)COCC(=O)O | 12.7% |
| CC1=C(C(=O)Nc2ccccc2)C(c2ccc(Cl)cc2)n2c(s/c(=C/c3cccc(OCC(=O)O)c3)c2=O)=N1 (stereo not given) | -8.74% |
| CCOc1cc(Br)cc(C(c2c(C(=O)O)[nH]c3ccccc23)c2c(C(=O)O)[nH]c3ccccc23)c1O | -22.4% |
| CCOc1cc(/C=N/N=C2/NC(=O)C(CC(=O)O)S2)ccc1OCc1ccc(Cl)cc1Cl (stereo not given) | 21.9% |
| COc1cc(NS(=O)(=O)c2ccc(NC(=S)NC(=O)c3sc4ccccc4c3Cl)cc2)nc(OC)n1 | 17.8% |
| COc1cc(/C=C2\C(=N)N3N=C(S(C)(=O)=O)SC3=NC2=O)ccc1OC(=O)c1cccs1 | -6.46% |
| O=C(COc1ccc(Cl)cc1)Nc1cc(NC(=O)COc2ccc(Cl)cc2)cc(C(=O)O)c1 | -12.1% |
| CCCOc1ccc(C(=O)NNC(=S)NC(=O)c2cc(-c3ccc(Cl)cc3)nc3ccccc23)cc1 | -2.5% |
| C=CCOC(=O)C1=C(C)N=c2s/c(=C3\C(=O)N(CC(=O)O)c4ccccc43)c(=O)n2C1c1ccc(OC)cc1 (stereo not given) | 6.53% |
| O=C(O)CSCC(=O)N(Cc1ccccc1)c1nc(-c2ccccc2)c(-c2ccccc2)s1 | 30.6% |
